Tau fibril ThT = blocks human tau fibril formation measured by thioflavin T; recombinant tau K18 P301L, heparin-induced fibrillization, ThT fluorescence; Potency, µM (doses to about 57.4 µM), for the others: at the top dose activity, negative = inhibition, most hits filed as inhibitors; 270,000 tested, 2.1% active; AID 1460; note: potency is the fitted concentration of half-maximal effect; nearly all actives have a fitted effect of over 55% in size
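Aggregation was driven by heparin (20 uM final) acting on recombinant tau […] bearing P301L in 100 mM sodium acetate pH 7; fibrils were detected with Thioflavin T.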
USP1 inh = inhibitors of human USP1/UAF1 deubiquitinase. O94782. 390,000 tested, 0.23% active. Potency, µM (titrated, usually from 57.1 µM), for the others: top-dose activity change, negative = inhibition, actives largely listed as inhibitors. recombinant USP1/UAF1, Ub-Rhodamine cleavage fluorescence. AID 743255; note: potency is the fitted concentration of half-maximal effect; nearly all actives have a fitted effect of over 60% in size
Target sequence (O94782 whole entry, looked up): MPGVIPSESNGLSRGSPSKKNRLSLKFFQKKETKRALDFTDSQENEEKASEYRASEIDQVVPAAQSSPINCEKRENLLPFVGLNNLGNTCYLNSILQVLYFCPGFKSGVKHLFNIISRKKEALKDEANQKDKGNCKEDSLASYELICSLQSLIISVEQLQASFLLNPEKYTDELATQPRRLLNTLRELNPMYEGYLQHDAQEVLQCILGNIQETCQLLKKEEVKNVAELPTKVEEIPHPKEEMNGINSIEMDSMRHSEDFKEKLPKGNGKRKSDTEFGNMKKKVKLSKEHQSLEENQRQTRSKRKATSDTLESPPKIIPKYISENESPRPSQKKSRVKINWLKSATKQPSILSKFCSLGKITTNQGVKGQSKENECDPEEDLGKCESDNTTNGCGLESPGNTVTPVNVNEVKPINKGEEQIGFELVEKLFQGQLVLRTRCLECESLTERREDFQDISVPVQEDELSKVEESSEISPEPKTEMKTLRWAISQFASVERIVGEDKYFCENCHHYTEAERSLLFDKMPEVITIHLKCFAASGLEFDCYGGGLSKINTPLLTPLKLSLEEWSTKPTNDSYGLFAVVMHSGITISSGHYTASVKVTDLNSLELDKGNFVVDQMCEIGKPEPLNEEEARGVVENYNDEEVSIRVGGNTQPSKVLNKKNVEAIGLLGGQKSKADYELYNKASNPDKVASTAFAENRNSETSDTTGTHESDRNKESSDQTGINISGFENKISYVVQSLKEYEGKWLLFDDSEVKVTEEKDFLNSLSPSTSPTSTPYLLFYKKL
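High-throughput fluorogenic screen: 1nM USP1/UAF1 complex, Ub-Rho substrate 150nM final, 50mM HEPES pH 7.8 with 0.5mM EDTA, 0.1 mg/ml BSA, 1mM TCEP and 0.01% Tween-20.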
FBPA coupling cs = inhibits coupling enzyme system, counter-screen for aldolase hits; coupling enzyme system counterscreen, AmpLite Red fluorescence; activity change, negative = inhibition, % at 58.2 µM, hits read low; 290,000 tested, 0.67% active; AID 2472; in the data active = activity change below about -30%
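Coupling enzymes only (glyceraldehyde-3-phosphate) + compound, at 57.5 uM final, 10 min RT; add substrate/coupling/AmpLite Red mix, 20 min RT; fluorescence ex 525/em 598 nm. Actives flag coupling-system interference.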
Tau FP inhib = tau fibrillization inhibition (FP). Potency, µM (series often up to 57.7 µM), without a hit: top-dose activity, negative = inhibition, most hits filed as inhibitors. AID 1468. P10636. K18 P301L tau heparin fibrillization, Alexa594 FP, 6 h. 280,000 tested, 0.39% active; note: potency is the fitted concentration of half-maximal effect; nearly all actives have a fitted effect of over 55% in size
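Human tau K18 […] P301L fragment, 15 uM unlabeled plus 0.24 uM Alexa 594-labeled tau (final), with compound and 20 uM heparin in 100 mM sodium acetate pH 7; 6 hr at 37 C, then Alexa 594 FP read.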
Tau fluor counter = counter-screen for tau fibril formation inhibitors | tau K18 P301L Alexa594 fluorescence, heparin fibrillization | Potency, µM (highest dose often 57.7 µM), for inactives: at the top dose activity change, negative = decrease | 280,000 tested, 0.93% active | AID 1463; note: potency is the fitted concentration of half-maximal effect; nearly all actives have a fitted effect of over 55% in size
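Human tau K18 P301L (15 uM unlabeled, 0.24 uM Alexa 594-labeled) in 100 mM sodium acetate pH 7 with 20 uM heparin, 6 hr at 37 C. ThT 30 uM added, 1 hr ambient; Alexa 594 FP and total fluorescence read at 555/632 nm.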
The depositor's hits bear a star; ? = inconclusive; · = no result shown; ! = not active in a repeat; [ ] = another dose, or the depositor's remark. The list is not random: actives were taken first. Their share in the collection is about 2.3%. Unless noted, calls come from the whole dose curve; as a rule, active = well fitted curve in the direction sought with a large enough effect; inconclusive = small, poorly fitted or top-dose-only effect, or another doubt; inactive = no such curve, though single readings can be large; an effect the other way counts as inactive or inconclusive. % is set by controls: 0 for no effect and ±100 for the full control effect.

SMILES	Tau fibril ThT	USP1 inh	FBPA coupling cs	Tau FP inhib	Tau fluor counter
C=CCNc1ncnc2sc(SC)nc12	-9%	-9%	0	-3%	-7%
C/C(=C\C(=O)c1ccc(F)cc1)Nc1ccc(N2CCOCC2)cc1	3.5µM*	-18%	-15	10%	-20%
CCOC(=O)C1(C)/C(=N/Nc2cccc(Cl)c2)C(=O)C(=O)N1c1ccccc1 (configuration not stated)	20µM*	-20%	4	-4%	-16%
COc1cccc(C2C3=C(N=c4s/c(=C\c5ccc(OCC(=O)O)cc5)c(=O)n42)c2ccccc2CC3)c1 (configuration not stated)	22µM*	-20%	-2	-14%	-13%
CC1=C(C#N)C(c2ccccc2)C2=C(N1)c1ccccc1C2=O (configuration not stated)	13µM*	-25%	1	-12%	25µM*[quencher]
Cc1ccccc1C(=O)n1nc(-c2ccco2)nc1NCc1cccs1	-17%	-22%	·	-5%	?
Cc1ccc2nc(-c3ccc(Cl)s3)c(Nc3ccc4c(c3)OCCO4)n2c1	-15%	-6%	·	10%	?
CCS(=O)(=O)N1CC(=O)N(c2ccc(Cl)cc2C)C(C)(C(=O)NC2CCCCCC2)C1 (configuration not stated)	2%	-9%	·	-9%	-6%
COc1cc(/C=N/NC(=O)c2ccc(CN(C)S(=O)(=O)c3ccc(C)cc3)cc2)ccc1O	?	-14%	4	6%	16µM*[quencher]
COc1cc2cc(CCCOC(=O)c3ccc(F)cc3)oc(=O)c2cc1OC	·	-13%	·	·	·
COc1ccc(NC(=O)CCl)cn1	·	·	-40*	?	-22%
COn1c(C)c(C(C)=O)c2c3nonc3ccc21	14µM*	-18%	-47*	?	-15%
O=C(Nc1ccccc1)Nc1cccc(C(F)(F)F)c1	1%	-16%	2	?	-30%
O=C(Oc1ccc(Br)cc1C(=S)N1CCOCC1)c1ccc([N+](=O)[O-])cc1[N+](=O)[O-]	·	-17%	-18	·	·
Brc1ccc(-c2ccc(/C=N/Nc3nncc(-c4ccccc4)n3)o2)cc1	2µM*	-13%	4	11%	-16%
CC(C)N1CCN(c2ccc(OC[C@@H]3CO[C@@](Cn4cncn4)(c4ccc(Cl)cc4Cl)O3)cc2)CC1	·	·	2	·	·
CC(=O)N1CCCc2cc(S(=O)(=O)N(Cc3ccccc3)C(C)C)ccc21	-13%	?	·	3%	-12%
Cc1ccc(S(=O)(=O)N/N=C/c2cccn2-c2ccc(Cl)cc2)cc1	?	-16%	7	?	?
COc1ccc(-c2nc(N/N=C(\C)c3ccc(O)cc3)c3ccccc3n2)cc1	?	?	-6	6%	20µM*[quencher]
Cn1cc(C[C@H](C(=O)O)N2C(=O)c3ccc(C(=O)O)cc3C2=O)c2ccccc21	·	·	-1	·	·
O=S(=O)(Nc1cccc(-c2ccc(N3CCOCC3)nn2)c1)c1cc(C(F)(F)F)ccc1Cl	-15%	-25%	·	0%	-29%
O=S(=O)(NCC(c1ccco1)S(=O)(=O)c1ccccc1)c1cc(F)ccc1F (configuration not stated)	1%	-18%	·	-9%	-12%
CCC(=O)OC1(C)C(=O)C2=COC(c3ccc(OC)cc3)=CC2=C(Br)C1=O (configuration not stated)	16µM*	35µM*	2	-7%	-11%
COc1ccc(/C=C/C(=O)C2C(=O)C=C(C)OC2=O)cc1O (configuration not stated)	25µM*	-5%	-10	-2%	?
CC1CCCN(c2ccc(C(=O)Nc3ccc4c(c3)OCO4)cc2[N+](=O)[O-])C1 (configuration not stated)	7.1µM*	-8%	-5	5%	?
SMILES	Tau fibril ThT	USP1 inh	FBPA coupling cs	Tau FP inhib	Tau fluor counter
COc1ccc2c(c1)/C(=N/OC(=O)c1cccs1)CCC2	-21%	-15%	-3	-11%	-17%
CC(=O)Nc1ccc(Nc2ncnc(N)c2[N+](=O)[O-])cc1	-9%	1%	2	-2%	11%
Cc1nc2c(C(=O)NCCc3ccc(Cl)cc3)c[nH]n2c(=O)c1Cc1ccc(Cl)cc1	28µM*	?	·	-12%	?
COc1cccc(-c2cn3nc4c(nc3n2)CCCC4)c1	14µM*	-15%	-13	?	-29%
Cc1cccc(Oc2cc(NC(=O)Cn3cnc([N+](=O)[O-])n3)cc([N+](=O)[O-])c2)c1	0%	-29%	-7	4%	?
COc1c2c(cc3c1C(CC(O)Cc1ccccc1)N(C)CC3)OCO2 (configuration not stated)	·	-7%	-3	·	·
COc1cc(C2C3=C(Nc4nc(N)[nH]c(=O)c42)c2ccccc2C3=O)ccc1O (configuration not stated)	11µM*	-13%	-2	13%	-27%
O=C(Oc1ccc(Br)cc1C(=S)N1CCCCC1)c1cc([N+](=O)[O-])cc([N+](=O)[O-])c1	?	-17%	-11	-1%	22µM*[quencher]
O=c1c(Cl)c(Cl)cnn1Cc1nnc(-c2ccc(Cl)cc2)o1	28µM*	-16%	3	?	-16%
Cc1ccc(S(=O)(=O)CCC(=O)OCc2nnc(-c3ccc([N+](=O)[O-])cc3)o2)cc1	·	-16%	·	·	·
Oc1ccc(NCc2ccccc2OCc2ccccc2F)cc1	16µM*	?	-52*	22µM*!	7.9µM*[quencher]
COc1ccc(OC)c(/C(C)=N/Nc2ccc(C(=O)O)cc2)c1	7%	-23%	14	-5%	13%
CCCc1cc(C(=O)Cc2nc3ccccc3s2)c(O)cc1O	25µM*	-3%	·	0%	20µM*[quencher]
COC(=O)[C@@H](N)CS	14µM*	-28%	-4	?	-28%
CC1=NC(=O)C(N=Nc2ccccc2)N1c1ccccc1 (configuration not stated)	?	-13%	3	?	-12%
COc1ccc(NC2=Nc3cccc4cccc2c34)cc1OC	13µM*	-26%	-3	3%	?
Cc1c2oc3c(C)ccc(C(=O)N[C@@H]4C(=O)N[C@H](C(C)C)C(=O)N5CCC[C@H]5C(=O)N(C)CC(=O)N(C)[C@@H](C(C)C)C(=O)O[C@@H]4C)c3nc-2c(C(=O)N[C@@H]2C(=O)N[C@H](C(C)C)C(=O)N3CCC[C@H]3C(=O)N(C)CC(=O)N(C)[C@@H](C(C)C)C(=O)O[C@@H]2C)c(N)c1=O	?	·	-36*	-19%	-9%
COc1ccc(-c2cnc(C)o2)cc1S(=O)(=O)Nc1c(C)cc(C)cc1C	-6%	-19%	·	8%	-7%
Cc1ccc(-c2nc3ccc(C(=O)O)cc3nc2-c2ccc(C)cc2)cc1	?	-7%	·	-2%	-8%
